We go through four molecules from PubChem BioAssay AID652217 (Sanford-Burnham Center for Chemical Genomics, 2013).

Out of some 1,800 compounds screened, about 240 (13%) were called active. No stated cut-off is given here; in the data, active means inhibition above about 40%; inactive means the rest. The entries come from a sample that favours actives as a whole.

Sequence of NEDD8-conjugating enzyme Ubc12 (Homo sapiens) + NEDD8-activating enzyme E1 regulatory subunit (Homo sapiens) (P61081 whole entry, looked up): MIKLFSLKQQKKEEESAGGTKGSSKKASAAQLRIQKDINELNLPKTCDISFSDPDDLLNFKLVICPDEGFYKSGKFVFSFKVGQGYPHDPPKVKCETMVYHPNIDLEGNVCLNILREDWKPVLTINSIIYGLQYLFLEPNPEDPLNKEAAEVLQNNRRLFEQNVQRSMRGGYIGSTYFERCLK
Sequence of NEDD8-conjugating enzyme Ubc12 (Homo sapiens) + NEDD8-activating enzyme E1 regulatory subunit (Homo sapiens) (Q13564 whole entry, looked up): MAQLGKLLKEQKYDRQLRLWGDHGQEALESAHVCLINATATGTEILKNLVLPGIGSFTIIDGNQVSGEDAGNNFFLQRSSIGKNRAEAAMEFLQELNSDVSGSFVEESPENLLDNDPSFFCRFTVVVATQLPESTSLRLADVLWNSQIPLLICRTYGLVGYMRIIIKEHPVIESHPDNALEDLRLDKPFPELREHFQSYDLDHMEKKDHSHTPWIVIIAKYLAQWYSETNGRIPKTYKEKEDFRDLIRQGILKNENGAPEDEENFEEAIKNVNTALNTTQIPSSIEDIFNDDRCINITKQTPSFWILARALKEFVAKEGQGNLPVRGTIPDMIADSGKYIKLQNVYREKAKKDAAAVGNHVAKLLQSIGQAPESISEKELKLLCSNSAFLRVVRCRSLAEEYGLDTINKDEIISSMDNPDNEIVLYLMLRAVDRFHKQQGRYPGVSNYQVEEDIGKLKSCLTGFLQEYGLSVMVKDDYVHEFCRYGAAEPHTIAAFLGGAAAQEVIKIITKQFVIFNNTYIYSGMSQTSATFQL

This assay has as its target NEDD8-conjugating enzyme Ubc12 (Homo sapiens) + NEDD8-activating enzyme E1 regulatory subunit (Homo sapiens) (UniProt P61081+Q13564). Description: blockade of NEDD8 conjugation to cullin – biochemical, TR-FRET, single concentration, confirmation (AID 652217).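 Further: neddylation substrate is the cullin 1 ring ligase complex with SKP2.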 Conditions: TR-FRET cullin neddylation biochemical assay; at 25 µM; hits give high values. On the technique in general: Time-resolved FRET reads energy transfer from a long-lived donor to a nearby acceptor.
Usually inhibition stands for the relative decrease from the control value, in per cent. As to `CC(=CCOc1ccc2ccc(=O)oc2c1)C1=CC(=O)C(C)(C)O1`, the inhibition was 44.2% (active). As for `CCCCC(=O)N/N=C/c1c(O)n(CCC2=CCCCC2)c(=O)[nH]c1=O`, the figure is 2.57% (inactive). As for `CCN1c2nc3c(C)cccn3c(=O)c2CC2(C(=O)N(C)C(=O)N(C)C2=O)C1C` (centres undefined), the inhibition was 9.81% (inactive). `CCC(C)n1c(O)c(/C=N/Nc2nc3c(c(=O)n(C)c(=O)n3C)n2C)c(=O)[nH]c1=S` (centres undefined): the inhibition is -31.5% (inactive).
